From PubChem BioAssay AID743293 (Broad Institute, 2014) come the findings set out here.

Molecules are shown by their SMILES. Entries with a potency or affinity are not part of this list. Calls of active or inactive are those of the source.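 How the source made its calls: active means compounds lowering fluorescence with a fitted half-maximal concentration at or below a set limit tied to top dose; inconclusive means flat curve with 30 to 70% inhibition, or poor fit; inactive means the rest.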

The target in the assay is Caspase-9 (Homo sapiens) (UniProt P55211). The assay can be described thus: caspase-9 enzyme inhibition, dose response, selectivity assay for caspase-6 inhibitor project, biochemical, fluorescence, plate reader, cherry-picked samples (AID 743293). To be noted: purified caspase-9, Z-LEHD-R110 cleavage fluorescence; series mostly up to 35 µM.
Sequence of Caspase-9 (Homo sapiens) (P55211 whole entry, looked up): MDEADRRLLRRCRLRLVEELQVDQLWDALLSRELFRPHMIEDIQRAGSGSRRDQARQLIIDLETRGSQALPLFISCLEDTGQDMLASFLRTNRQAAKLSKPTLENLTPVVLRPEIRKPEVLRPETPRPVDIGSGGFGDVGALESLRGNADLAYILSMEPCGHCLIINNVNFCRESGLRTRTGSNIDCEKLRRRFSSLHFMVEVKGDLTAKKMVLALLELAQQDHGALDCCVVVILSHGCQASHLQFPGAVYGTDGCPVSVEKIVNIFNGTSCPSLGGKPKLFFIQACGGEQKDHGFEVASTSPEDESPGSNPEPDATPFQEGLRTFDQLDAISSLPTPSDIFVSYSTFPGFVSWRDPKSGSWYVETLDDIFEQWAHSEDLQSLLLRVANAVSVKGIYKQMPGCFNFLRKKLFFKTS
As to `CC(C)(C)c1ccc(NC(=O)COC(=O)c2ccc([N+](=O)[O-])s2)cc1`, the compound was called inactive.

With `O=C(Nc1ccc2nc3n(c(=O)c2c1)CCCCC3)c1c(F)ccc([N+](=O)[O-])c1F`, the call was inactive.

As to `O=C(O)C1CCCCC1C(=O)Nc1cccc(Br)c1` (centres undefined), the call was inactive.

Regarding `Cc1cccc(NC(=O)CNC(=O)c2cccc(-n3cccc3)c2)c1C`, the compound was classed as inactive.

Take `O=c1c(O)cccc2cc(O)c(O)c(O)c12`: the compound was classed as inactive.

Consider `Cc1cc(C=O)c(C)n1-c1cc(C(=O)O)cc(C(=O)O)c1`, for which the result was inactive.

With `COc1ccc(NS(=O)(=O)c2ccc3c(c2)[C@H]2C=CC[C@H]2[C@@H](c2ccc(C(=O)O)cc2)N3)cc1`, the compound was called inactive.

On to `CO[C@H]1CN(C)C(=O)c2cc(NC(C)=O)ccc2OC[C@@H](C)N(C(=O)CC2CC2)C[C@H]1C`, for which the outcome was inactive.

Take `CCCCN(C(=O)c1cccc(-n2cccc2)c1)c1c(N)n(Cc2ccccc2)c(=O)[nH]c1=O`: the compound was classed as inactive.

As to `CCCCNC(=O)c1nc(C2CCNCC2)oc1-c1cccc(C(F)(F)F)c1`, the outcome was inactive.

Consider `Cc1c(CCC(=O)O)c(=O)oc2c(C)c(OCc3ccccc3Cl)ccc12`, for which the compound was called inactive.

With `CN(CC(=O)Nc1ccccc1Cl)C(=O)COC(=O)c1ccc([N+](=O)[O-])s1`, the outcome was inactive.

With `COc1ccc(NC(=O)CN(C)C(=O)c2cccc(-n3cccc3)c2)cc1`, the compound was called inactive.

With `COc1cc(C)c2c(c1C=O)Oc1c(c(C)c(O)c3c1C(O)OC3=O)OC2=O` (centres undefined), the call was inactive.

For `O=C(Nc1ccc(S(=O)(=O)Nc2cnc3ccccc3n2)cc1)c1ccc(Cl)c([N+](=O)[O-])c1`, the call was inactive.

Consider `[O-][n+]1onc2c1CCc1c-2nn(-c2ccccc2Cl)[n+]1[O-]`, for which the result was inactive.

`Nc1cc2c(cc1Br)[nH]c(=O)c1ccccc12`: the compound was classed as inactive.

Regarding `Cn1cnnc1SCC(=O)Nc1ncc([N+](=O)[O-])s1`, the compound was called inactive.

For the compound `O=c1oc(-c2ccccc2)nc2sc3c(c12)CCC3`, the result was inactive.

As for `COCCn1c2nc(=O)n(-c3ccccc3)c(=O)c-2nc2ccccc21`, the outcome was inactive.

`O=C(O)CC(CCc1ccccc1)OC1OC(CO)C(O)C(O)C1O` (centres undefined): the call was inactive.

Consider `Oc1cc2c(cc1O)[C@H]1c3ccc(O)c(O)c3OC[C@@]1(O)C2`, for which the compound was classed as inactive.

As for `COc1ccc(C(=O)OCC(=O)Nc2ncc([N+](=O)[O-])s2)cc1OC`, the compound was called inactive.

As to `CC(CNc1ccccc1O)C(=O)O` (centres undefined), the outcome was inactive.

For the compound `CCOc1ccc2nc3cc(NCc4ccc(OC)cc4)ccc3c(N)c2c1`, the result was inactive.

As for `CCCCN(C(=O)c1cccc(-n2cccc2)c1)c1c(N)n(CCC)c(=O)[nH]c1=O`, the outcome was inactive.

`O=P(c1ccccc1)(c1ccccc1)c1cc(S(=O)(=O)O)ccc1O`: the compound was classed as inactive.

`C/C(CC(=O)N1CCCC1)=N\NC(=O)c1cc2ccccc2cc1O`: the result was inactive.

Take `O=C(c1cccc(-n2cccc2)c1)N1CCN(S(=O)(=O)c2ccccc2)CC1`: the outcome was inactive.
